# From PubChem BioAssay (NCI)
# About 83,000 compounds went through this panel and 20% of them were active in at least one assay; those are over-represented in the sample as a whole.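 Cells were grown in 96-well plates and exposed to the test compound at a single concentration for 48 hours; results are reported as percent growth, with values below 10 considered active.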 Unmarked numbers belong to inactive results. Activity calls are given as the source filed them.
# What was measured:
# Experiment in all cases: NCI-60 one-dose screen, 48 h (100 = growth as untreated, 0 = no growth, -100 = all killed)
# Conditions in all cases: 10 µM unless noted
# HCT-15 colon = system: HCT-15 colon
# HT29 colon = system: HT29 colon
# SNB-75 CNS = system: SNB-75 CNS
# SNB-19 CNS = system: SNB-19 CNS
# U251 CNS = system: U251 CNS
# PC-3 prostate = system: PC-3 prostate
# UACC-62 melanoma = system: UACC-62 melanoma
# LOX IMVI melanoma = system: LOX IMVI melanoma
# SK-MEL-28 melanoma = system: SK-MEL-28 melanoma
SMILES,growth (HCT-15 colon),growth (HT29 colon),growth (SNB-75 CNS),growth (SNB-19 CNS),growth (U251 CNS),growth (PC-3 prostate),growth (UACC-62 melanoma),growth (LOX IMVI melanoma),growth (SK-MEL-28 melanoma)
CC1=C[C@H]2c3c(c(O)c(O)c4oc(-c5ccccc5)cc(=O)c34)[C@H](c3cc(O)c(O)c4oc(-c5ccccc5)cc(=O)c34)[C@H]2C(C)(C)C1,11.3%,9.18% (active),-8.01% (active),11.9%,2.66% (active),5.35% (active),-46.3% (active),-86.5% (active),8% (active)
CSc1ccc(-c2ccccc(=O)c2O)cc1,26.9%,25.7%,34.6%,17.5%,9.54% (active),30.9%,-23% (active),9.8% (active),26.9%
O=C1OC(c2ccccc2)C(O)=C1c1ccccc1 (stereo not drawn),108%,111%,102%,105%,100%,99.1%,104%,113%,120%
COc1ccc(/C=C/c2nc(-c3n[nH]c(=O)n3-c3ccccc3)c3ccccc3n2)cc1,93.8%,101%,81.7%,96.7%,99.5%,95.9%,87.2%,97.2%,106%
C=C(C)C1CC(O)C2(C)CCCC3C2C1CC(C)C3(C)CC/C(C)=C/C(O)C1CCC(=O)c2c(OC)cc(OC)cc21 (stereo not drawn),30.7%,46.6%,38.3%,56.5%,35.9%,20.9%,36.5%,22.5%,49.6%
CN1CCN(CCCOc2cccc3nc(Nc4cc(Cl)cc(Cl)c4)ccc23)CC1,-73.6% (active),-80.1% (active),36.4%,7.72% (active),-1.53% (active),3.25% (active),-57.7% (active),-92.9% (active),-51.2% (active)
CCCn1c(=O)[nH]c(N)c([C@H]2c3ccccc3Oc3[nH]c(=O)n(CCC)c(=O)c32)c1=O,48.9%,85.3%,82.9%,97.8%,81.8%,107%,80.6%,64.8%,73%
O=C1NC(=O)C(c2ccc(Cl)cc2Cl)N1 (stereo not drawn),108%,106%,92.7%,97.1%,103%,104%,97.7%,104%,112%
Nc1n[nH]c2ccc([C@@H]3Nc4ccc5cn[nH]c5c4[C@H]4C5CCC(C5)[C@@H]34)cc12 (stereo partly drawn),15%,13.1%,-12.5% (active),31.4%,23%,16.4%,39.4%,31.9%,61%
CCCSc1ccc2nc(NC(=O)OC)[nH]c2c1,18.1%,2.84% (active),22.4%,29.9%,14.1%,20.7%,27.6%,50.1%,53.7%
COc1ccc(NC(=O)c2ccc(/C=C/C(=O)c3ncc[nH]3)cc2)cc1,35.2%,3.59% (active),75%,56.1%,18.8%,92.3%,78.2%,26.9%,102%
O=C1/C(=C/c2ccccc2O)N=C2SCCCN12,97%,103%,70.6%,90.8%,98.6%,88.2%,–,96.5%,–
Nc1n[nH]c2cc(F)c([C@@H]3Nc4ccc5[nH]ncc5c4[C@H]4C5CCC(C5)[C@@H]34)cc12 (stereo partly drawn),6.23% (active),3.7% (active),-13.5% (active),35.4%,2.97% (active),8.48% (active),31.5%,12.3%,65.8%
CCNC(=O)Oc1ccc(/C(=C(\C)c2ccc(Cl)cc2)c2ccc(OCCN(CC)CC)cc2)cc1,1.8% (active),-23.2% (active),45.2%,59.2%,21.1%,31.4%,-68.3% (active),-59% (active),-62.3% (active)
COc1cc(-c2nn(-c3ccc(C)cc3)cc2C(=O)O)ccc1O,99.4%,107%,87.5%,97.7%,108%,91%,96.1%,86%,104%
Cc1c(/C=C/[N+](=O)[O-])ccc2c1[nH]c1ccccc12,81.3%,96.5%,107%,100%,73.7%,95.5%,81%,–,113%
COc1cc(Nc2cc(C)nc(N3CCN(c4ccnc5cc(Cl)ccc45)CC3)n2)cc(OC)c1,5.63% (active),3.4% (active),8.38% (active),27.5%,9.56% (active),22.8%,-2.21% (active),–,44.5%
COC(=O)c1ccc(Cn2cnc3c(N)ncnc32)cc1,99.8%,98.6%,86.7%,104%,111%,111%,102%,–,104%
CCc1nc(N)nc(N)c1C#CC(C)c1ccc(-c2ccncc2)cc1Cl (stereo not drawn),13.3%,4.74% (active),-9.88% (active),20.9%,13.8%,21.6%,13.2%,13.9%,40.4%
Cc1ccc(-c2onc3c(=O)[nH]nc(-c4ccccc4)c23)cc1,31.7%,-3.08% (active),10.1%,31.3%,20.3%,25.8%,44.8%,37.6%,66.9%
CC1=C/C(=C(\c2ccc(N(C)C)cc2)c2ccc([N+](C)(C)C)cc2)C=CC1=[N+](C)C,95.7%,36.5%,80.5%,77%,25.7%,72.9%,97.6%,69.1%,72.3%
c1ccc2[nH]c(-c3ccc(Nc4nc(N5CCCC5)nc5[nH]ncc45)cc3)nc2c1,-36.2% (active),-49.1% (active),-79.2% (active),15.5%,-66.1% (active),0.946% (active),–,-84.4% (active),–
CN1CCN(Cc2ccc(NC(=O)c3cncc(C#Cc4cncn5ccnc45)c3)cc2C(F)(F)F)CC1,46.1%,19.2%,123%,92.4%,76.9%,90.3%,18.7%,4.74% (active),30.3%
CC(=O)c1cc2c(N)c(C(=O)Nc3ccccc3)sc2nc1C,60.3%,67.3%,66.8%,68.4%,73.5%,81%,31.5%,85.4%,78.4%
CC1=C[C@H]2c3c(c(O)c(O)c4oc5ccccc5c(=O)c34)[C@H](c3cc(O)c(O)c4oc5ccccc5c(=O)c34)[C@H]2C(C)(C)C1,13.7%,14.8%,-29.7% (active),13.8%,5.08% (active),5.67% (active),-65.5% (active),-78.9% (active),18.3%
O=c1ccccc(-c2ccc(Br)cc2)c1O,26.3%,21.9%,31.4%,13%,9.54% (active),29.5%,-49.3% (active),4.54% (active),23.2%
OCCNc1nccc(N2CCN(c3ccnc4cc(Cl)ccc34)CC2)n1,51.3%,45.7%,71.3%,88.9%,86%,72.2%,71.4%,–,94%
Clc1ccc2c(NCCCCNc3nc(N4CCOCC4)nc4ccccc34)ccnc2c1,22.9%,-26.4% (active),79%,14.7%,-59.6% (active),38.9%,99.1%,-66.6% (active),119%
O=C(O)c1ccc(N=CC(=O)c2ccc(-c3ccccc3)cc2)cc1,113%,103%,109%,101%,98.5%,86.2%,93.5%,101%,101%
